Our source for the growth inhibition, inhibition and outcome values is PubChem BioAssay.

Several values for one entry are separate records, joined by “and”; a condition that tells them apart may be missing. Identical values can stand only once. For some assays here: Potency and affinity values are given separately. A structure can be active in one record and inactive in another. Activity calls are given as the source filed them. Unless noted, how the calls were made is not given here.

Experiment [1] is described as follows: antimalarial activity against Dd2 strain (AID 2302;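 active means growth inhibition above 50% at the single 2 µM test dose, taken to imply half-maximal potency below 2 µM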;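 further: 0% = DMSO untreated growth and 100% = chloroquine plus artemisinin killed control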). The conditions noted are these: P. falciparum Dd2 in RBCs, LDH growth readout, 72 h; at 2 µM; stronger effect = higher value.
The nature of experiment [2]: human hepatoma cell viability loss – ATP luminescence, cytotoxicity control for P. falciparum antimalarial project, primary screen (AID 2303;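 active means inhibition above 50%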;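 further: 0% = DMSO wells and 100% = digitonin-killed cells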). Conditions: HepG2 viability, 24-48 h, at 10 µM, stronger effect = higher value.
In experiment [3] the target is L-lactate dehydrogenase (Plasmodium falciparum (isolate CDC / Honduras)) (UniProt Q27743). Nature of the experiment: PfLDH activity inhibition – cell lysate, 3D7 strain, counter-screen for P. falciparum growth inhibition project (AID 2304).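 Further: 0% = vehicle and 100% = reference inhibitor.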 The conditions noted are these: P. falciparum 3D7 crude extract, LDH APAD/NBT absorbance; at 2 µM; stronger effect = higher value.
The nature of experiment [4]: inhibition of 3D7 malaria parasite growth – strain 3D7 (AID 2306).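 Further: 0% = DMSO wells and 100% = chloroquine plus artemisinin control wells.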 Conditions: P. falciparum 3D7 erythrocytic growth, LDH absorbance, 72 h; at 2 µM; stronger effect = higher value.
The target of experiment [5] is Calcium-dependent protein kinase 1 (Plasmodium falciparum (isolate 3D7)) (UniProt P62344). The experiment is described as follows: PfCDPK1 kinase inhibitors, biochemical, TCAMS library (AID 1159585; cut-off not given, nearly all actives have IC50 up to about 0.98 µM;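 further: inhibitors leave more ATP so luminescence rises with inhibition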). The conditions noted are these: recombinant PfCDPK1, Kinase-Glo ATP depletion luminescence.
Experiment [6] addresses Plasmodium falciparum protein kinase 6 (PK6, PF3D7_1337100) (UniProt Q8IDW1). Nature of the experiment: PfPK6 kinase inhibitors, biochemical, TCAMS library (AID 1159586). Conditions: recombinant PfPK6, Kinase-Glo ATP depletion luminescence. (In general: Kinase-Glo reads ATP consumption through a luciferase reaction.)
Experiment [7] has as its target Protein kinase 7 (PK7), Plasmodium falciparum 3D7 (PF3D7_0213400) (UniProt Q7YTF7). Nature of the experiment: inhibition of Plasmodium PK7 catalytic activity – biochemical, TCAMS antimalarial set, Kinase-Glo luminescence (AID 1159587). Conditions: recombinant PfPK7, Kinase-Glo ATP depletion luminescence.
Experiment [8] addresses Calcium-dependent protein kinase 4 (Plasmodium falciparum (isolate 3D7)) (UniProt Q8IBS5). Nature of the experiment: PfCDPK4 kinase inhibitors, biochemical, TCAMS library (AID 1159588; cut-off not given, nearly all actives have IC50 up to about 0.91 µM). The conditions noted are these: recombinant PfCDPK4, Kinase-Glo ATP depletion luminescence.

L-lactate dehydrogenase (Plasmodium falciparum (isolate CDC / Honduras)), sequence (Q27743 whole entry, looked up): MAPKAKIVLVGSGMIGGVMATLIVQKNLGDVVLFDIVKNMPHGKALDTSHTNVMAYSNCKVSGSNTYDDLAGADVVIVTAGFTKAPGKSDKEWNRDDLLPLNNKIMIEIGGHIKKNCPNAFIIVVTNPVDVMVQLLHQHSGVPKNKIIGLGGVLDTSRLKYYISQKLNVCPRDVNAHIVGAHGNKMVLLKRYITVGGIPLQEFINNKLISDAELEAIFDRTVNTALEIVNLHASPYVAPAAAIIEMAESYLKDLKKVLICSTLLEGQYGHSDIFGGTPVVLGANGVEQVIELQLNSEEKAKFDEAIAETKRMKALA
Calcium-dependent protein kinase 1 (Plasmodium falciparum (isolate 3D7)), sequence (P62344 whole entry, looked up): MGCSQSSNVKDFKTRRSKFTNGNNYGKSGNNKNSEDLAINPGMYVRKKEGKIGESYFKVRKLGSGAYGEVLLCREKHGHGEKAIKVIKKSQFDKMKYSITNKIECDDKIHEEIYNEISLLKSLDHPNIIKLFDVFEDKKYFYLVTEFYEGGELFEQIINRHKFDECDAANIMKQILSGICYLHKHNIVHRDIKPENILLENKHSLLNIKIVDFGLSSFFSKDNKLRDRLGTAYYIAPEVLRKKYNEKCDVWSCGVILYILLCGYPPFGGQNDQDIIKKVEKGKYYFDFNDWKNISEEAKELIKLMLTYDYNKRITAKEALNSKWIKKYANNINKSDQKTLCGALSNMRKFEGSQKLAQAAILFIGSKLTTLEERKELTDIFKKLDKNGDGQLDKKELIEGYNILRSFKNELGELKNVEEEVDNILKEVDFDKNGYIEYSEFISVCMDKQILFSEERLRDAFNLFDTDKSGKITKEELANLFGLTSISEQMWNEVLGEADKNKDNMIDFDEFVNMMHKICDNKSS
Protein kinase 7 (PK7), Plasmodium falciparum 3D7 (PF3D7_0213400), sequence (Q7YTF7 1-343): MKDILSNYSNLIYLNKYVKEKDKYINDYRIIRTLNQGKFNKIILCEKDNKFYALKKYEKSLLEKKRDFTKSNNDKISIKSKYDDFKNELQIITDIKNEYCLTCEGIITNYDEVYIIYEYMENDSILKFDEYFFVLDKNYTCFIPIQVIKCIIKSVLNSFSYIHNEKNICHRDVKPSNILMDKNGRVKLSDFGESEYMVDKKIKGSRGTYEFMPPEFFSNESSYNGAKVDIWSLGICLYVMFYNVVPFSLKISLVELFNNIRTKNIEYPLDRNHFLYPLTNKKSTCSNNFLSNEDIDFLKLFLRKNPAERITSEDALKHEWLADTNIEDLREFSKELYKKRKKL
Plasmodium falciparum protein kinase 6 (PK6, PF3D7_1337100), sequence (Q8IDW1 1-305): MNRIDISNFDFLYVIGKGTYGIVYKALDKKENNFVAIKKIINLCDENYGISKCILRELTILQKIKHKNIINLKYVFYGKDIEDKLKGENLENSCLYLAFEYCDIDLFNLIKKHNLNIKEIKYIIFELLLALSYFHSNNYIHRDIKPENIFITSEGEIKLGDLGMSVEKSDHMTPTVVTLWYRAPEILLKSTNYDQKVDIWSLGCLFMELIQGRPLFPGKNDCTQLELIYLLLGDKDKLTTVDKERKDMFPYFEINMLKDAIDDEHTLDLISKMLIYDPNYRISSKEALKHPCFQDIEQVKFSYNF
Calcium-dependent protein kinase 4 (Plasmodium falciparum (isolate 3D7)), sequence (Q8IBS5 whole entry, looked up): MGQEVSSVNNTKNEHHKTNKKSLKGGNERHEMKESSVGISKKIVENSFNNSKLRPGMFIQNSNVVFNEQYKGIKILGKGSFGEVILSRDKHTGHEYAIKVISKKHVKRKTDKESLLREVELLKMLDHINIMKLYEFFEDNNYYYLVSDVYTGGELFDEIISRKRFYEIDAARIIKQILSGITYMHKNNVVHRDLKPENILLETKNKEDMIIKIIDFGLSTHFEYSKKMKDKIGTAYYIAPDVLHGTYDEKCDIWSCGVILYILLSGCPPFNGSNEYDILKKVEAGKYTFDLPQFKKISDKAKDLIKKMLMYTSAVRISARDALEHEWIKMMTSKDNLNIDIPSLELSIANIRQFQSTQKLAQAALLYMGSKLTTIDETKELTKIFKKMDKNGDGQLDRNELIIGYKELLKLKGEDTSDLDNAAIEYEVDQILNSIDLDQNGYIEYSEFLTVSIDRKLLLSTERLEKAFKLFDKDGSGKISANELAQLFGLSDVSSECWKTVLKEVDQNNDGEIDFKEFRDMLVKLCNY

What is called inhibition is the change of the read-out against control, counted positive when it falls. On to `COc1c(F)cc(CC(C)NCC(O)c2cccc(Cl)c2)cc1F` (stereo unspecified), for which the growth inhibition in experiment [1] was 86% (active); in experiment [4], 93% (active). Further, the inhibition in experiment [2] and in experiment [3] was 0% (inactive) in each case. The result in experiment [5], in experiment [6], in experiment [7] and in experiment [8] was inactive.

Consider `C/C=C1\CN2CC[C@H]1C[C@H]2[C@H](O)c1ccnc2ccc(OC)cc12`, for which the growth inhibition was 45% (inactive) and 61% (active) in experiment [1]; 102% (active) and 99% (active) in experiment [4]. For the same compound, the inhibition in experiment [2] was -12% (inactive) and -9% (inactive); in experiment [3] it was 4% (inactive) and -10% (inactive). Besides, the result in experiment [5], in experiment [6], in experiment [7] and in experiment [8] was inactive.

In the case of `CCCCCCCN1[C@@H]2CC[C@H]1CC(CCOc1ccnc3ccc(OC)cc13)C2` (stereo partly specified), the growth inhibition in experiment [1] was 88% (active); in experiment [4], 98% (active). In addition, the inhibition in experiment [2] is 23% (inactive); in experiment [3] it was -1% (inactive). Also, the outcome in experiment [5], in experiment [6], in experiment [7] and in experiment [8] was inactive.

For the compound `COc1cc(NCCCNC(=O)c2cn(Cc3ccccc3)c3ccccc23)nc2ccccc12`, the growth inhibition in experiment [1] was 66% (active); in experiment [4], 101% (active). Besides, the inhibition in experiment [2] was 13% (inactive); in experiment [3], 0% (inactive). Moreover, the result in experiment [5], in experiment [6], in experiment [7] and in experiment [8] was inactive.

Turning to `CC(C)CNCc1cccc(-c2ccc(CN(C(=O)Nc3ccccc3)C3CCN(Cc4ccccc4)CC3)cc2)c1`, the growth inhibition in experiment [1] was 61% (active); in experiment [4] it was 101% (active). The inhibition in experiment [2] is 41% (inactive); in experiment [3], -2% (inactive). Also, the outcome in experiment [5], in experiment [6], in experiment [7] and in experiment [8] was inactive.

Turning to `O=C(Nc1ccc(Oc2ccccc2)cc1)NC1CCC(CN2CCC(c3c[nH]c4ccccc34)CC2)CC1` (stereo unspecified), the growth inhibition is 97% (active) in experiment [1] and 101% (active) in experiment [4]. The inhibition in experiment [2] was 55% (active); in experiment [3], 4% (inactive). The outcome in experiment [5], in experiment [6], in experiment [7] and in experiment [8] was inactive.

On to `CC(Cc1ccc(OC2CCCCC2)cc1)NCC(O)c1cccc(Cl)c1` (stereo unspecified), for which the growth inhibition in experiment [1] and in experiment [4] was 99% (active) each time. Besides, the inhibition in experiment [2] is 66% (active); in experiment [3], -4% (inactive). Besides, the result in experiment [5], in experiment [6], in experiment [7] and in experiment [8] was inactive.

With `COc1ccc(C(=O)[C@H]2C[C@@H]2CN2CC=C(c3c[nH]c4ccccc34)CC2)cc1`, the growth inhibition in experiment [1] is 89% (active); in experiment [4], 95% (active). Further, the inhibition is 12% (inactive) in experiment [2] and 1% (inactive) in experiment [3]. Besides, the result in experiment [5], in experiment [6], in experiment [7] and in experiment [8] was inactive.

On to `S=C(Nc1ccc2c(c1)OCCO2)NC1CCC(CN2CCC(c3c[nH]c4ccccc34)CC2)CC1` (stereo unspecified), for which the growth inhibition in experiment [1] is 7% (inactive) and 1% (inactive); in experiment [4] it was 96% (active) and 92% (active). The inhibition was 31% (inactive) and 32% (inactive) in experiment [2]; -8% (inactive) and -1% (inactive) in experiment [3]. In addition, the outcome in experiment [5], in experiment [6], in experiment [7] and in experiment [8] was inactive.

Take `CNCCN(C)C(=O)Oc1c(Cl)c(C)nc(C)c1-c1ccc(Oc2ccc(OC(F)(F)F)cc2)cc1`: the growth inhibition was 96% (active) in experiment [1] and 97% (active) in experiment [4]. Also, the inhibition in experiment [2] and in experiment [3] was -2% (inactive) each time. The result in experiment [5], in experiment [6], in experiment [7] and in experiment [8] was inactive.

`O=C(Nc1ccccc1Cl)NC1CCC(CN2CCC(c3c[nH]c4ccccc34)CC2)CC1` (stereo unspecified): the growth inhibition in experiment [1] was 31% (inactive) and 34% (inactive); in experiment [4] it was 98% (active) and 101% (active). Further, the inhibition in experiment [2] is 32% (inactive) and 37% (inactive); in experiment [3], 0% (inactive) and -2% (inactive). Moreover, the outcome in experiment [5], in experiment [6], in experiment [7] and in experiment [8] was inactive.

With `O=C(NC1CCC(CN2CCC(c3c[nH]c4ccccc34)CC2)CC1)c1cc2ccccc2o1` (stereo unspecified), the results for the growth inhibition in experiment [1] and in experiment [4] were 14% (inactive) and 94% (active), respectively. The results for the inhibition in experiment [2] and in experiment [3] were 34% (inactive) and 4% (inactive), respectively. The result in experiment [5], in experiment [6], in experiment [7] and in experiment [8] was inactive.

As to `O=C(/C=C/c1ccccc1Cl)NC1CCC(CN2CCC(c3c[nH]c4ccccc34)CC2)CC1` (stereo unspecified), the growth inhibition is 35% (inactive) and 51% (active) in experiment [1]; 99% (active) and 100% (active) in experiment [4]. In addition, the inhibition is 33% (inactive) and 41% (inactive) in experiment [2]; -2% (inactive) and 3% (inactive) in experiment [3]. For the same compound, the outcome in experiment [5], in experiment [6], in experiment [7] and in experiment [8] was inactive.

Take `Cc1cc2ccc(CNCCc3ccccc3Br)cc2nc1N`: the figures for the growth inhibition in experiment [1] and in experiment [4] were 48% (inactive) and 101% (active), respectively. Moreover, the inhibition is -1% (inactive) in experiment [2] and 1% (inactive) in experiment [3]. The result in experiment [5], in experiment [6], in experiment [7] and in experiment [8] was inactive.

As for `COC(=O)c1ccc(CC(C)NCC(O)c2ccc3ccc4ccccc4c3c2)cc1` (stereo unspecified), the growth inhibition in experiment [1] was 97% (active); in experiment [4] it was 100% (active). The inhibition in experiment [2] is 21% (inactive); in experiment [3] it was -2% (inactive). Moreover, the outcome in experiment [5], in experiment [6], in experiment [7] and in experiment [8] was inactive.

On to `O=C(c1cc(C(=O)NCc2ccc(Cl)cc2)c(=O)n(Cc2ccc(Cl)cc2)c1)c1cc(F)ccc1O`, for which the growth inhibition in experiment [1] was 2% (inactive); in experiment [4], 93% (active). Besides, the inhibition in experiment [2] was 7% (inactive); in experiment [3], -2% (inactive). Also, the outcome in experiment [5], in experiment [6], in experiment [7] and in experiment [8] was inactive.

In the case of `CCCCCc1cc(O)c2c(c1)OC(C)(C)CC2C1=CCN(Cc2cccnc2)CC1` (stereo unspecified), the growth inhibition in experiment [1] and in experiment [4] was 97% (active) each time. Besides, the figures for the inhibition in experiment [2] and in experiment [3] were 15% (inactive) and -1% (inactive), respectively. For the same compound, the outcome in experiment [5], in experiment [6], in experiment [7] and in experiment [8] was inactive.

As to `CC(Cc1ccc(C(C)(C)C)cc1)NCC(O)c1ccccc1` (stereo unspecified), the growth inhibition in experiment [1] was 89% (active); in experiment [4] it was 94% (active). For the same compound, the figures for the inhibition in experiment [2] and in experiment [3] were 5% (inactive) and 3% (inactive), respectively. For the same compound, the result in experiment [5], in experiment [6], in experiment [7] and in experiment [8] was inactive.

`O=C(/C=C/c1ccc(Cl)c(Cl)c1)NCCCCCN1C2CCC1CC(c1c[nH]c3ccccc13)C2` (stereo unspecified): the growth inhibition in experiment [1] was 4% (inactive); in experiment [4], 98% (active). Further, the inhibition in experiment [2] is 54% (active); in experiment [3], -1% (inactive). Also, the outcome in experiment [5], in experiment [6], in experiment [7] and in experiment [8] was inactive.

Regarding `Cc1[nH]c2cc(Cl)ccc2c1C1=CCN(CCCCC2(C)C(=O)Nc3c(F)cccc32)CC1` (stereo unspecified), the growth inhibition in experiment [1] was 74% (active); in experiment [4] it was 90% (active). For the same compound, the inhibition is 14% (inactive) in experiment [2] and 3% (inactive) in experiment [3]. Moreover, the result in experiment [5], in experiment [6], in experiment [7] and in experiment [8] was inactive.

Consider `CC1CN=C(Nc2ncc(Cl)cc2Cl)N1` (stereo unspecified), for which the values for the growth inhibition in experiment [1] and in experiment [4] were 3% (inactive) and 99% (active), respectively. Besides, the inhibition is 2% (inactive) in experiment [2] and 7% (inactive) in experiment [3]. In addition, the result in experiment [5], in experiment [6], in experiment [7] and in experiment [8] was inactive.

As to `Cc1ccc(C)c(N2CCN(Cc3ccccc3O)CC2)c1`, the growth inhibition in experiment [1] is 90% (active); in experiment [4] it was 100% (active). Further, the results for the inhibition in experiment [2] and in experiment [3] were 11% (inactive) and 5% (inactive), respectively. Besides, the result in experiment [5], in experiment [6], in experiment [7] and in experiment [8] was inactive.
